Only some compounds are listed: those with a hit (about 6.8% of all), similar ones and a draw of the others.
NADH enzymes: inhibition of NAD/NADH coupling enzymes, library profiling | IC50, µM (titrated, usually from 10 µM), for inactives: at the highest dose inhibition | coupled PK/LDH NADH assays, four targets | 0.02% of 65,000 active | AID 774;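 active means single-dose screening hits from any of four coupled enzyme assays that gave an IC50 when retested across doses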;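 further: the DPM-DC format reads NADH fluorescence rather than 340 nm absorbance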
Autofluor 339: intrinsic fluorescence of library compounds, ex339/em460 – biochemical, MLSMR library, data from DPM-DC assay, artefact control, profiling panel. compound autofluorescence, ex339/em460 nm, NADH buffer; hits give high values; 1 = no-compound wells, NADH background. fluorescence fold increase at 10 µM. 5.5% of 65,000 active;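 active means at 10 µM, mean starting fluorescence two-fold or more over control wells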;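 further: signal is the first read of a kinetic run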
Spn PMK inh: blocks S. pneumoniae phosphomevalonate kinase; purified PMK, PK/LDH-coupled NADH absorbance 340 nm; inhibition, % at 10 µM; 0.49% of 65,000 active;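 active means top-ranked compounds by inhibition in the single 10 µM screen, taking a fixed number of the strongest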;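 further: 0% = full reaction with DMSO carrier and 100% = background rate without enzyme reaction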
Abs 340nm: absorbance at 340 nm; 65,000 tested, under 10 active; compound absorbance at 340 nm, fold over control; AID 708; fold change at 10 µM;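 active means at 10 µM dose, initial 340 nm absorbance at least 2 fold that of control wells; inactive means change under 2 fold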;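 further: initial absorbance extrapolated from kinetic A340 decline of NADH oxidation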
Spn DPM-DC inh: S. pneumoniae DPM-DC inhibition; purified DPM-DC, PK/LDH coupled NADH fluorescence; calls only at 10 µM; 0.49% of 65,000 active;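 active means the 320 compounds with the highest percent inhibition in the single-dose primary screen, excluding strongly autofluorescent ones, cut at about 32% in these data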;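 further: kinetic rate of NADH fluorescence loss reporting ADP formed by the decarboxylase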
Spn MK inh: inhibitors of Streptococcus pneumoniae mevalonate kinase | purified MK, PK/LDH-coupled NADH absorbance 340 nm | inhibition, % at 10 µM | 0.48% of 65,000 active | AID 555;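 active means ranked among the strongest by inhibition in the single 10 µM screen, a fixed top-ranked set picked for dose follow-up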
Starred values were filed as active, the others as inactive; i = inactive; . = not tested or not shown.

SMILES	NADH enzymes	Autofluor 339	Spn PMK inh	Abs 340nm	Spn DPM-DC inh	Spn MK inh
CCOc1ccc(CNC(=O)C2CCN(S(=O)(=O)N3CCCC3)CC2)cc1OC	9.0%	1.06	26.0*	1.02	i	0.0
COc1ccc2[nH]c(=O)c(CN(Cc3ccccc3)Cc3nnnn3CC3CCCO3)cc2c1 (centres undefined)	13.0%	2.32*	10.0	1.05	i	12.0
COc1ccc(Cl)cc1Nc1nc(N2CCCC2)nc(N2CCCC2)n1	8.0%	1.14	18.0	1.02	i	5.0
C=CCOc1cccc(C2c3c(oc4ccc(F)cc4c3=O)C(=O)N2CCCN2CCOCC2)c1 (centres undefined)	0.0%	1.08	0.0	1.07	i	0.0
COc1nc(-c2ccccc2)ccc1-c1noc(-c2ccco2)n1	7.0%	1.91	3.0	1.11	i	5.0
Cc1cccc(N2C(=O)c3cccc4c(N(C)CCO)ccc(c34)C2=O)c1	2.0%	2.11*	1.0	1.06	.	3.0
COc1ccc(-n2nc(C(=O)NCC(=O)N3CCN(c4ccccn4)CC3)c3ccccc3c2=O)cc1	1.0%	1.26	0.0	1.02	i	3.0
CCOC(=O)N1CCN(C(=O)c2ccc(N3C(=O)c4ccccc4C3=O)cc2)CC1	4.0%	1.12	1.0	1.02	i	9.0
CCOC(=O)c1cc2c(=O)n3cccc(C)c3nc2n(Cc2cccnc2)c1=N	3.0%	2.25*	0.0	1.03	.	6.0
CC(C)Cn1nc(NS(=O)(=O)c2ccccc2)c2cc3ccccc3nc21	1.0%	1.16	0.0	1	i	2.0
Cc1ccc(S(=O)(=O)N2CCOCC2)cc1C(=O)N1CCOCC1	6.0%	1.04	4.0	1.01	i	2.0
N#C/C(=C(/O)COC(=O)Cc1c[nH]c2ccccc12)c1nc2ccccc2[nH]1	5.0%	1.12	12.0	1.05	i	0.0
CCOC(=O)C(C)c1nc2ccccc2[nH]c1=O (centres undefined)	7.0%	1.59	7.0	1.08	i	3.0
COCCNC(=O)c1ccc2c(=O)n(CCOC)c(=O)[nH]c2c1	5.0%	1.54	0.0	1.04	i	7.0
Nc1c(S(=O)(=O)c2cccs2)c2nc3ccccc3nc2n1/N=C/c1cccc(O)c1	2.0%	3.96*	0.0	1.16	.	4.0
Cc1noc(C)c1COC(=O)COc1ccc2c(C)cc(=O)oc2c1	4.0%	1.59	0.0	1.07	i	0.0
CCCCCn1c(=O)[nH]c2cc(C(=O)NCCN(CC)CC)ccc2c1=O	5.0%	1.52	0.0	1.03	i	11.0
CCCCNc1cc(=O)n(C)c(=O)[nH]1	6.0%	1	10.0	1.04	i	7.0
CCOC(=O)N1CCC(N(C(=O)Nc2ccccc2)C(C)CC)CC1 (centres undefined)	0.0%	1.06	0.0	1.03	i	0.0
N#Cc1cc2c(=O)n3ccccc3nc2n(CCCn2ccnc2)c1=N	8.0%	1.73	14.0	1.03	i	3.0
Cc1nc(NCCCO)c(C#N)c2c1COC(C)(C)C2	8.0%	2.29*	5.0	1.05	.	10.0
O=C(c1ccc(CSCc2ccccc2F)o1)N1CCN(c2ccc(N3CCOCC3)nn2)CC1	4.0%	2.37*	10.0	0.98	.	2.0
O=C(O)c1cc(NCc2ccc3c(c2)OCO3)ccc1N1CCOCC1	4.0%	2.45*	1.0	1.02	i	10.0
CC1CN(S(=O)(=O)c2cccc(C(=O)OCc3cc(=O)oc4cc(O)ccc34)c2)CC(C)O1 (centres undefined)	3.0%	3.43*	8.0	1	.	5.0
COc1ccc(-c2ccc(-c3noc(-c4ccccc4)n3)c(OC)n2)cc1	5.0%	3*	16.0	1.03	.	10.0
COC(=O)[C@@H](NC(=O)N1CCN(c2cccc(C(F)(F)F)c2)CC1)C(C)C	15.0%	0.98	30.0*	0.83	i	14.0
COC(=O)c1[nH]c2cccc(OC)c2c1NC(=O)CCN1CCC(C(N)=O)CC1	15.0%	2.86*	15.0	1.01	i	7.0
Cc1cc(NS(=O)(=O)c2ccc(-c3ccccc3)cc2)no1	4.0%	0.98	0.0	1.03	i	9.0
COC(=O)c1[nH]c2ccc(C)cc2c1NC(=O)CN1CCN(c2ccccc2)CC1	9.0%	2.13*	17.0	1.05	i	10.0

Screening data (PubChem)
